# In PMC5913336, “True equilibrium measurement of transcription factor-DNA binding affinities using automated polarization microscopy”:
# Molecular target: T1, Fkh (Drosophila melanogaster, UniProt P14734 209-300)
# T1 sequence: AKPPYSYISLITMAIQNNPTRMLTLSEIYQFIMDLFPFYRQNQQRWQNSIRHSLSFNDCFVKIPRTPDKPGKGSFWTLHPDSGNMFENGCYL
# Assay: FP; 33 mM phosphate pH 7.0, 90 mM NaCl, 0.01% Tween 20, 0.1 mM DTT, 0.5% agarose; room temperature
# Details: tags: N-GST (pGEX-6P-1, kept); dsDNA, one strand shown
Sequence,binding signal,Kd
AGTTAAATAATGA,2.19 Kd / Kd of best base at the position,
AGTCAAATATTGA,3.44 Kd / Kd of best base at the position,
AGTTAAATATGGA,3.07 Kd / Kd of best base at the position,
AGTTACATATTGA,4.6 Kd / Kd of best base at the position,
AGTTAAATGTTGA,102 Kd / Kd of best base at the position,
AGTTCAATATTGA,2.55 Kd / Kd of best base at the position,
AGTTAAATATTAA,1.49 Kd / Kd of best base at the position,
AGTTAAATATCGA,6.39 Kd / Kd of best base at the position,
AGTGAAATATTGA,6.68 Kd / Kd of best base at the position,
AGTTAAATATTTA,1.68 Kd / Kd of best base at the position,
AGTTAATTATTGA,6.31 Kd / Kd of best base at the position,
AGTTAAATATTGC,2.76 Kd / Kd of best base at the position,
AGTTAAATTTTGA,7.9 Kd / Kd of best base at the position,
GGTTAAATATTGA,6.61 Kd / Kd of best base at the position,
AGTTAACTATTGA,10.2 Kd / Kd of best base at the position,
ATTTAAATATTGA,1.06 Kd / Kd of best base at the position,
AGTTAAAAATTGA,18.5 Kd / Kd of best base at the position,
AGTTAAATATTCA,2.02 Kd / Kd of best base at the position,
AGTTGAATATTGA,59.1 Kd / Kd of best base at the position,
AGTAAAATATTGA,4.77 Kd / Kd of best base at the position,

Sequence,binding signal,Kd
AGTTAAAGATTGA,14.9 Kd / Kd of best base at the position,
AGTTAAGTATTGA,37.9 Kd / Kd of best base at the position,
AGTTATATATTGA,18.4 Kd / Kd of best base at the position,
AATTAAATATTGA,2.06 Kd / Kd of best base at the position,
AGTTAAACATTGA,29.1 Kd / Kd of best base at the position,
AGTTAAATATTGG,1.17 Kd / Kd of best base at the position,
AGTTAAATATTGT,1.97 Kd / Kd of best base at the position,
AGTTAAATATTGA,,~17 nM
CGTTAAATATTGA,8.05 Kd / Kd of best base at the position,
AGTTTAATATTGA,32.1 Kd / Kd of best base at the position,
AGGTAAATATTGA,1.27 Kd / Kd of best base at the position,
ACTTAAATATTGA,7.14 Kd / Kd of best base at the position,
AGTTAAATACTGA,27.4 Kd / Kd of best base at the position,
TGTTAAATATTGA,1.33 Kd / Kd of best base at the position,
AGCTAAATATTGA,3.26 Kd / Kd of best base at the position,
AGTTAGATATTGA,60.9 Kd / Kd of best base at the position,
AGTTAAATCTTGA,14.3 Kd / Kd of best base at the position,
AGTTAAATAGTGA,2.35 Kd / Kd of best base at the position,
AGATAAATATTGA,1.16 Kd / Kd of best base at the position,
AGTTAAATATAGA,1.73 Kd / Kd of best base at the position,
